Measured values taken from PubChem BioAssay (Tox21).
“And” between values parts separate entries of the source, which are not always exact repeats. Equal entries are not always repeated. Inconclusive results are not listed. Where a call stands in place of a potency, no number is given. Where a structure was tested more than once in an assay, its records may differ in their call. The source made the active and inactive calls. Unless noted, calls follow the shape of the dose curve; as a rule, active = well fitted curve in the direction sought with a large enough effect in the repeat runs; inconclusive = weak or mixed curves; inactive = no such curve, though single readings can be large; an effect the other way counts as inactive or inconclusive.

Columns and labels:
[1] = target: Thyrotropin receptor (Homo sapiens) (UniProt P16473); assay: qHTS assay to identify small molecule agonists of the thyroid stimulating hormone receptor (TSHR) signaling pathway (AID 1224843; calls by dose curve; also: nearly all actives have a fitted effect of over 45% in size)
Sequence of Thyrotropin receptor (Homo sapiens) (P16473 whole entry, looked up): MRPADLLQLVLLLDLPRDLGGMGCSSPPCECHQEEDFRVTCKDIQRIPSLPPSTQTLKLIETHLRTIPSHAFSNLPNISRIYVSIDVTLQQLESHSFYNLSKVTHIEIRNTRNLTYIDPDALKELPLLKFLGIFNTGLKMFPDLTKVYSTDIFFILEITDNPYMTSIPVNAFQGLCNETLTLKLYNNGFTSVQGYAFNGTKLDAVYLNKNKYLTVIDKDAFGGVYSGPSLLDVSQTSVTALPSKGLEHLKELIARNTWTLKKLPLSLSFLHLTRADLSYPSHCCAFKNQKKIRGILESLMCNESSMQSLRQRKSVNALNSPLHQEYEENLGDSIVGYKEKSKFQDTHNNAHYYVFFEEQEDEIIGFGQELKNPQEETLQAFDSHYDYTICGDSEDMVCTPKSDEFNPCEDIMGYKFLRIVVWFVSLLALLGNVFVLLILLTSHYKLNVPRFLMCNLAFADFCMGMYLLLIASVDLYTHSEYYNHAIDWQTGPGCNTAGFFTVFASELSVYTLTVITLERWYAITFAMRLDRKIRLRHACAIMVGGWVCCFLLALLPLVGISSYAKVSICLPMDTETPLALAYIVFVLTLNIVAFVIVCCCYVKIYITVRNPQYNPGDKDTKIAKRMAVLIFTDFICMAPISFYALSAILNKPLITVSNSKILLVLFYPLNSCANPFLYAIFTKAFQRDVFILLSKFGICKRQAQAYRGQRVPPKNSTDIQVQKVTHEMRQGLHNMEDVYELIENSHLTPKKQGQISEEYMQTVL
How it was run: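 Cell line HEK293 with TSHR; density 800/well. Exposure 30 min RT. Readout HTRF cAMP (cAMP-d2/anti-cAMP-cryptate), 1 h RT before reading.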

[2] = qHTS assay to identify small molecule agonists of the hypoxia (HIF-1) signaling pathway - cell viability counter screen (AID 1224844; calls by dose curve; also: nearly all actives have a fitted effect of over 50% in size)
How it was run: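 Tox21 10K compounds were added to HRE-bla ME-180 cells (0.5% dialyzed FBS) and incubated 17 hrs at 37C; ATP-based CellTiter-Glo luminescence then reported cell viability in the same wells.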

[3] = qHTS assay to identify small molecule agonists of H2AX (AID 1224845; active = well fitted activation curve with a large enough effect in the signal ratio in the repeat runs, not every such curve was filed as active; the % refers to the signal ratio; also: potency is read from the fitted curve at half-maximal effect)
How it was run: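 Wild-type CHO-K1 cells plated overnight, then exposed 3 hr at 37C to compounds at 15 concentrations (0.76% DMSO). Lysed, then HTRF anti-pH2AX(S139)-cryptate/anti-H2AX-d2 detection after 24 hr at room temperature; emissions 665 and 620 nm.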

[4] = qHTS assay to identify small molecule agonists of the hypoxia (HIF-1) signaling pathway (AID 1224846; active = well fitted activation curve with a large enough effect in the signal ratio in the repeat runs, not every such curve was filed as active; the % refers to the signal ratio)
How it was run: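 Steps: seed ME-180 HRE-bla cells (2,000/well, 0.5% dialyzed FBS); incubate 5 hrs at 37C; pin-transfer compounds or DMSO; incubate 17 hrs; add LiveBLAzer B/G substrate CCF4-AM; measure reporter activation by FRET.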

[5] = qHTS assay to identify small molecule agonists of H2AX - cell viability counter screen (AID 1224847; calls by dose curve; also: nearly all actives have a fitted effect of over 30% in size; also: potency is read from the fitted curve at half-maximal effect)
How it was run: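 Compounds tested at 15 concentrations were incubated 3 hr at 37C with wild-type CHO-K1 cells; cellular ATP-based luminescence (CellTiter-Glo) indicated viability.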

[6] = qHTS assay to identify small molecule antagonists of the estrogen related receptor (ERR) signaling pathway from Tox21 library (AID 1224848); also: nearly all actives have a fitted effect of over 50% in size
How it was run: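 Screening used an ERR reporter line supplied by NTP, exposed for 18 h at 37 C to library compounds delivered in DMSO. Signal was luciferase luminescence developed with ONE-Glo at room temperature for 30 min.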

[7] = qHTS assay to identify small molecule agonists of the estrogen related receptor (ERR) signaling pathway from Tox21 library (AID 1224849; calls by dose curve; also: nearly all actives have a fitted effect of over 15% in size); conditions: ERR reporter cell line, ONE-Glo luciferase, 18 h
How it was run: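 Agonist signal is luciferase luminescence from an ERR reporter cell line treated 18 h at 37 C with DMSO-dissolved compounds, read 30 min after ONE-Glo addition at room temperature.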

[8] = qHTS RealTime-Glo MT Cell Viability Assay in HepG2 cells - 24 hour (AID 1224867); also: nearly all actives have a fitted effect of over 50% in size
How it was run: (§1)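 HepG2 cells (600/well) were dispensed with RealTime-Glo reagents, incubated 5 h at 37 °C, then treated with compounds in DMSO for up to 40 h. Nonlytic NanoLuc luminescence reflecting viable cells was read at each stated time point.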

[9] = qHTS RealTime-Glo MT Cell Viability Assay in HEK293 cells - 32 hour (AID 1224868); also: top concentration of the series differs between compounds; nearly all actives have a fitted effect of over 50% in size
How it was run: (§2)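 HEK293 cells seeded with NanoLuc/prosubstrate reagent, rested 5 h at 37 C, then dosed and kept at 37 C up to 40 h. Nonlytic real-time luminescence from viable cells read at 0, 8, 16, 24, 32 and 40 h.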

[10] = A CellTox Green Cytotoxicity Assay to monitor cytotoxicity in HEK293 cells - 0 hour (AID 1224869); also: nearly all actives have a fitted effect of over 50% in size; also: potency is read from the fitted curve at half-maximal effect
How it was run: (§3)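 Cytotoxicity was tracked continuously in HEK293 cells by a DNA-binding dye excluded from viable cells. Compounds were transferred in DMSO 5 h after seeding; fluorescence was recorded at intervals up to 40 h.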

[11] = A CellTox Green Cytotoxicity Assay to monitor cytotoxicity in HEK293 cells - 40 hour (AID 1224871); also: nearly all actives have a fitted effect of over 45% in size; also: potency is read from the fitted curve at half-maximal effect
How it was run: as §3

[12] = qHTS RealTime-Glo MT Cell Viability Assay in HEK293 cells - 16 hour (AID 1224872)
How it was run: as §2

[13] = qHTS RealTime-Glo MT Cell Viability Assay in HepG2 cells - 8 hour (AID 1224873); also: nearly all actives have a fitted effect of over 55% in size
How it was run: (§4)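 HepG2 cells mixed with RealTime-Glo MT reagents (NanoLuc plus cell-permeant prosubstrate) were seeded at 600 cells/well, incubated 5 h at 37 C/5% CO2, then pinned with compounds in DMSO; nonlytic luminescence tracked viability during 40 h treatment.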

[14] = qHTS RealTime-Glo MT Cell Viability Assay in HEK293 cells - 40 hour (AID 1224874); conditions: RealTime-Glo luminescence; max response: stronger effect = lower value; also: nearly all actives have a fitted effect of over 50% in size
How it was run: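 Nonlytic bioluminescent viability monitoring. HEK293 at 600 cells/well with reagent; 5 h settle; compound transfer by pintool; plates held at 37 C and read at set time points.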

[15] = A CellTox Green Cytotoxicity Assay to monitor cytotoxicity in HEK293 cells - 24 hour (AID 1224875); also: nearly all actives have a fitted effect of over 45% in size
How it was run: as §3

[16] = A CellTox Green Cytotoxicity Assay to monitor cytotoxicity in HepG2 cells - 16 hour (AID 1224876); also: nearly all actives have a fitted effect of over 45% in size; also: potency is read from the fitted curve at half-maximal effect
How it was run: (§5)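 Real-time, homogeneous cytotoxicity readout: dead-cell DNA staining by CellTox Green in HepG2 monolayers, fluorescence measured at timed intervals up to 40 h of continuous compound exposure.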

[17] = qHTS RealTime-Glo MT Cell Viability Assay in HepG2 cells - 32 hour (AID 1224877); also: nearly all actives have a fitted effect of over 55% in size
How it was run: as §1

[18] = A CellTox Green Cytotoxicity Assay to monitor cytotoxicity in HepG2 cells - 24 hour (AID 1224878); also: nearly all actives have a fitted effect of over 45% in size; also: potency is read from the fitted curve at half-maximal effect
How it was run: as §5

[19] = A CellTox Green Cytotoxicity Assay to monitor cytotoxicity in HepG2 cells - 40 hour (AID 1224879); also: nearly all actives have a fitted effect of over 40% in size; also: potency is read from the fitted curve at half-maximal effect
How it was run: as §5

[20] = qHTS RealTime-Glo MT Cell Viability Assay in HepG2 cells - 40 hour (AID 1224870); also: nearly all actives have a fitted effect of over 50% in size
How it was run: as §4

CN(C)C(=O)Cl
Potency [1]: inactive
Potency [2]: inactive
Potency [3]: inactive
outcome [4]: inactive
Potency [5]: inactive
Potency [6]: inactive
activity change, positive = activation ([7]; at 92.4 µM (top of the series)): 5.68% (inactive) and 6.16% (inactive)
outcome [8]: inactive
Potency [9]: inactive
Potency [10]: inactive
Potency [11]: inactive
outcome [12]: inactive
outcome [13]: inactive
max response [14]: 1.46% (inactive) and 5.01% (inactive)
Potency [15]: inactive
Potency [16]: inactive
outcome [17]: inactive
Potency [18]: inactive
Potency [19]: inactive

O=C(O)COc1ccccc1
Potency [1]: inactive
Potency [2]: inactive
Potency [3]: inactive
outcome [4]: inactive
Potency [5]: inactive
outcome [8]: inactive
Potency [9]: inactive
Potency [10]: inactive
Potency [11]: inactive
outcome [12]: inactive
outcome [13]: inactive
max response [14]: -2.67% (inactive) and 2.52% (inactive) and 5.65% (inactive)
Potency [16]: inactive
outcome [17]: inactive
Potency [18]: inactive
Potency [19]: inactive

OC[C@@H](O)[C@H]1O[C@@H]2O[C@H](C(Cl)(Cl)Cl)O[C@@H]2[C@H]1O
Potency [1]: inactive
Potency [2]: inactive
outcome [4]: inactive
Potency [5]: inactive
Potency [6]: inactive
activity change, positive = activation ([7]; at 92.4 µM (top of the series)): 4.33% (inactive) and 6.3% (inactive)
outcome [8]: inactive
Potency [9]: inactive
Potency [10]: inactive
outcome [20]: inactive
Potency [11]: inactive
outcome [12]: inactive
outcome [13]: inactive
max response [14]: -9.36% (inactive) and 2.42% (inactive)
Potency [15]: inactive
Potency [16]: inactive
outcome [17]: inactive
Potency [18]: inactive
Potency [19]: inactive

CC(C)c1cccc(C(C)C)c1O
Potency [1]: inactive
Potency [2]: inactive
Potency [3]: inactive
Potency [5]: 50.5 µM (active) and inactive
Potency [6]: inactive
activity change, positive = activation ([7]; at 42.5 µM (top of the series)): -0.995% (inactive)
activity change, positive = activation ([7]; at 92.4 µM (top of the series)): -9.76% (inactive) and -27.6% (inactive)
outcome [8]: inactive
Potency [9]: inactive
Potency [10]: inactive and 38.9 µM (active)
outcome [20]: inactive
Potency [11]: 24.5 µM (active) and 43.6 µM (active) and inactive
outcome [12]: inactive
outcome [13]: inactive
max response [14]: -0.191% (inactive) and -2.39% (inactive) and 0.656% (inactive)
Potency [16]: 43.6 µM (active) and inactive
outcome [17]: inactive
Potency [18]: 43.6 µM (active) and inactive
Potency [19]: 43.6 µM (active) and inactive

CNC(=O)Oc1cccc2ccccc12
Potency [1]: inactive
Potency [2]: inactive
Potency [3]: 99.8 µM (active) and inactive
outcome [4]: inactive
Potency [5]: inactive
outcome [8]: inactive
Potency [9]: inactive
Potency [10]: inactive
outcome [20]: inactive
Potency [11]: inactive
outcome [12]: inactive
outcome [13]: inactive
max response [14]: -29.1% (inactive) and -20.7% (inactive) and -13.7% (inactive)
Potency [15]: inactive
Potency [16]: inactive
Potency [18]: inactive
Potency [19]: inactive

O=C(O)CCCc1ccc(N(CCCl)CCCl)cc1
Potency [1]: inactive
Potency [2]: inactive
Potency [3]: 56.9 µM (active)
outcome [4]: inactive
Potency [5]: inactive
outcome [8]: inactive
Potency [10]: inactive
outcome [20]: inactive
Potency [11]: inactive
outcome [12]: inactive
outcome [13]: inactive
Potency [16]: inactive
outcome [17]: inactive
Potency [18]: inactive
Potency [19]: inactive

CNC(=O)O/N=C/C(C)(C)S(C)=O (stereo not given)
Potency [1]: inactive
Potency [2]: inactive
Potency [3]: inactive
outcome [4]: inactive
Potency [5]: inactive
outcome [8]: inactive
Potency [9]: inactive
Potency [10]: inactive
outcome [20]: inactive
Potency [11]: inactive
outcome [12]: inactive
outcome [13]: inactive
Potency [16]: inactive
Potency [18]: inactive
Potency [19]: inactive

C/C=C/c1ccc2c(c1)OCO2
Potency [1]: inactive
Potency [2]: inactive
Potency [3]: inactive
outcome [4]: inactive
Potency [5]: inactive
outcome [8]: inactive
Potency [9]: inactive
Potency [10]: inactive
Potency [11]: inactive
outcome [12]: inactive
outcome [13]: inactive
Potency [15]: inactive
Potency [16]: inactive
Potency [18]: inactive
Potency [19]: inactive

Cl[C@H]1OCCO[C@@H]1Cl
Potency [1]: inactive
Potency [2]: inactive
Potency [3]: inactive
outcome [4]: inactive
Potency [5]: inactive
Potency [6]: inactive
activity change, positive = activation ([7]; at 92.4 µM (top of the series)): -1.08% (inactive) and -4.01% (inactive)
outcome [8]: inactive
Potency [9]: inactive
Potency [10]: inactive
outcome [20]: inactive
Potency [11]: inactive
outcome [12]: inactive
outcome [13]: inactive
Potency [16]: inactive
Potency [18]: inactive
Potency [19]: inactive

O=[N+]([O-])c1cc([As](=O)(O)O)ccc1O
Potency [1]: inactive
Potency [2]: inactive
outcome [4]: inactive
Potency [5]: inactive
Potency [6]: inactive
activity change, positive = activation ([7]; at 42.5 µM (top of the series)): -1.93% (inactive)
activity change, positive = activation ([7]; at 92.4 µM (top of the series)): -21.2% (inactive) and 4.02% (inactive)
outcome [8]: inactive
Potency [9]: inactive
Potency [10]: inactive
outcome [20]: inactive
Potency [11]: inactive
outcome [12]: inactive
outcome [13]: inactive
max response [14]: 6.64% (inactive) and -3.36% (inactive) and 2.24% (inactive)
Potency [15]: inactive
Potency [16]: inactive
Potency [18]: inactive
Potency [19]: inactive

CCOP(=S)(OCC)Oc1cc(C)nc(C(C)C)n1
Potency [1]: inactive
Potency [2]: inactive
Potency [3]: inactive
outcome [4]: inactive
Potency [5]: inactive
outcome [8]: inactive
Potency [9]: inactive
Potency [10]: inactive
outcome [20]: inactive
Potency [11]: inactive
outcome [12]: inactive
outcome [13]: inactive
Potency [15]: inactive
Potency [16]: inactive
outcome [17]: inactive
Potency [18]: inactive
Potency [19]: inactive and 24.5 µM (active)

N#CN=C(N)N
Potency [1]: inactive
Potency [2]: inactive
Potency [3]: inactive
outcome [4]: inactive
Potency [5]: inactive
outcome [8]: inactive
Potency [9]: inactive
Potency [10]: inactive
outcome [20]: inactive
Potency [11]: inactive
outcome [12]: inactive
outcome [13]: inactive
max response [14]: 1.89% (inactive) and 5.69% (inactive)
Potency [15]: inactive
Potency [16]: inactive
outcome [17]: inactive
Potency [18]: inactive
Potency [19]: inactive

CNCC(O)c1ccc(O)cc1 (stereo not given)
Potency [1]: inactive
Potency [2]: inactive
Potency [3]: inactive
outcome [4]: inactive
Potency [5]: inactive
Potency [6]: inactive
activity change, positive = activation ([7]; at 42.5 µM (top of the series)): 12.7% (inactive)
activity change, positive = activation ([7]; at 92.4 µM (top of the series)): 2.21% (inactive)
outcome [8]: inactive
Potency [9]: inactive
Potency [10]: inactive
outcome [20]: inactive
Potency [11]: inactive
outcome [12]: inactive
outcome [13]: inactive
Potency [16]: inactive
outcome [17]: inactive
Potency [18]: inactive
Potency [19]: inactive
